A short description of assay [1]: Wnt pathway potentiators raising nuclear beta-catenin – imaging, WNT3A-conditioned medium, mouse C2C12, NPC library, primary screen (AID 1117326; in the data active means nuclear beta-catenin stimulation mostly above about 4.2%, no sharp cut-off; inactive means mostly below about 10%; further: reference of the scale not given here). The conditions noted are these: stronger effect = higher value.
The nature of assay [2]: stimulators of insulin release from INS-1E, primary screen, cell-based, 5 mM glucose, NPC library (AID 1117329;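 active means compound raises insulin release from rat beta cells at 5 mM glucose, no numeric limit stated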; further: reference of the scale not given here). The conditions noted are these: rat INS-1E insulin secretion, at 10 µM, stronger effect = higher value.
Assay [3] is described as follows: growth inhibition of GSK3B-pretreated HCT116 cells – cell-based, CellTiter-Glo, 0.2 to 20 µM (AID 1117336;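 active means compounds lowering colon cancer cell viability after pretreatment blocking the GSK3B kinase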). The conditions noted are these: HCT116 viability after GSK3B inhibitor, at 20 µM, stronger effect = higher value.
The nature of assay [4]: inhibition of endothelial tube formation, primary screen, imaging, VEGF stimulated, CD31 staining, tube area, NPC library (AID 1117340;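 active means compound that reduces growth-factor-driven endothelial tube area in a mixed cell culture, no cutoff stated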). Particulars: VEGF-stimulated ADSC/ECFC co-culture, at 10 µM, stronger effect = higher value.
A short description of assay [5]: GLP1 release stimulators, primary, NCI-H716, NPC library (AID 1117341;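 active means compound raises GLP1 secretion from the human gut endocrine cells, with no numeric limit stated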; further: reference of the scale not given here). Particulars: NCI-H716 cells, at 10 µM, stronger effect = higher value.
The nature of assay [6]: HCT116 colon cancer cell growth inhibition, primary screen, CellTiter-Glo luminescence, NPC library (AID 1117342;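 active means compounds that lower survival of HCT116 colon cancer cells in the luminescence readout, no numeric limit stated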). Particulars: at 20 µM (top of the series).
The nature of assay [7]: reduced SW480 viability measured with CellTiter-Glo, NPC library, primary (AID 1117343;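 active means compounds that lower viability of the colon cancer cells in the luminescence readout, with no numeric limit stated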). Particulars: CellTiter-Glo luminescence; at 20 µM (top of the series) unless noted.
Assay [8] is described as follows: NPC library primary testing for decreased DLD-1 cell viability via CellTiter-Glo (AID 1117346;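 active means compounds that lower survival of DLD-1 colon cancer cells in the luminescence readout, no cutoff given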). Particulars: DLD-1 viability, CellTiter-Glo luminescence; at 20 µM (top of the series).
Assay [9] concerns Aerobactin synthetase IucA (Klebsiella pneumoniae). Nature of the assay: inhibition of K. pneumoniae IucA enzyme – biochemical, Tocris library, absorbance (AID 1345561; call rule not given here;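 further: 100% = enzyme without compound and 0% = no enzyme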). Particulars: purified IucA enzyme assay, absorbance (OD) read-out; stronger effect = lower value;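 tested at 8 µM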.
Assay [10] is described as follows: viability loss with induced miR-34 in A549 – imaging, A549 dox-inducible miR-34, nuclei and caspase counts, primary screen (AID 1347080;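 active means compounds whose cell count with miR-34 switched on is under 0.7 times the count with it off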). The conditions noted are these: A549 miR-34 inducible, Hoechst nuclei count, 48 h.
A short description of assay [11]: galactose survival enhancers in mitochondrial complex I cybrids – cell-based, galactose medium, ATP luminescence, primary screen (AID 1645843).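 Further: positive z means more ATP and so rescue of galactose-driven cybrid death.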 Particulars: complex I mutant cybrid cells, 72 h, stronger effect = higher value.
Assay [12] is described as follows: P. berghei load reduction in hepatocytes – cell-based, HepG2, luciferase luminescence, HepG2 viability, primary screen (AID 624349; in the data active means parasite load remaining mostly below about 12%, no sharp cut-off; inactive means mostly above about 10%;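 further: 100% = mean of DMSO negative control wells on the same plate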). Particulars: P. berghei liver stage in HepG2, luciferase luminescence, concentration not given here; parasite load remaining: stronger effect = lower value; viability: measured here: HepG2 viability without parasites.
A short description of assay [13]: MELAS cybrid and Rieske KO viability enhancers – cell-based, MELAS cybrids, Rieske KO mouse fibroblasts, CellTiter-Glo, primary screen (AID 1508586;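 active means mean z-score across replicates of 1.96 or higher in either the MELAS or the Rieske mutant cell line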;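 further: z relative to plate mean and SD of compound and empty wells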). Particulars: low glucose.
The mark [14] stands for this setting: stronger effect = lower value, cell number ratio, induced over uninduced.
[15] abbreviates: measured here: relative caspase fold change +Dox/-Dox.
Setting [16] is: measured here: total cells with miR-34 induction, stronger effect = lower value.
The mark [17] stands for this setting: measured here: total cells without miR-34 induction.
Setting [18] is: MELAS cybrid survival, CellTiter-Glo 48 h, stronger effect = higher value.
The mark [19] stands for this setting: Rieske KO mouse fibroblast survival, CellTiter-Glo 72 h.

Several values for one entry are separate records, joined by “and”; a condition that tells them apart may be missing. Equal values may be shown once. Where a structure was tested more than once in an assay, its records may differ in their call. Activity calls are given as the source filed them.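 How the source made its calls, unless noted: active means z-score of at least 1.8 in each of two replicates, scored against plate mean and spread of sample wells; inactive means the rest.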

As for `CC1(c2ccccc2)OC(C(=O)O)=CC1=O` (configuration not stated), the nuclear beta-catenin stimulation in [1] (at 10 µM) is 0.9% (inactive); in [1] (stimulation, at 2 µM) it was 1.2%. The insulin secretion stimulation in assay [2] is 0.9% (inactive). The viability decrease in assay [3] is 1.95% (inactive). Besides, the tube area decrease in assay [4] was 0.2% (inactive). In assay [5], the GLP1 secretion stimulation is 1.1% (inactive). In addition, in [6], the inhibition of viability is -7.4% (inactive). Moreover, the viability decrease (inhibition) is 4.5% (inactive) in [7] and 4.95% (inactive) in assay [8]. Moreover, the remaining activity in assay [9] was 122% (inactive). The figures for the fold change in assay [10] (setting [14]) and in [10] (setting [15]) were 0.98 (inactive) and 0.832, respectively. Besides, the cell count in assay [10] (setting [16]) came out at 9820; in [10] (setting [17]), 10000. Besides, in assay [11], the z-score is -0.34 (inactive).

Turning to `CCOC(=O)c1cnc2c(cnn2CC)c1NN=C(C)C`, in assay [12], the parasite load remaining was 33.1% (inactive). For the same compound, the viability in [12] is 68.5%. Further, the nuclear beta-catenin stimulation in assay [1] (at 10 µM) was -1.1% (inactive); in [1] (stimulation, at 2 µM), 1.4%. Moreover, in assay [2], the insulin secretion stimulation was 5.8% (inactive). For the same compound, the viability decrease in [3] was -110% (inactive). Further, the tube area decrease in assay [4] was -6% (inactive). For the same compound, the GLP1 secretion stimulation in [5] was 0.7% (inactive). For the same compound, the inhibition of viability in assay [6] is 29.6% (inactive). The viability decrease (inhibition) in [7] was 21.1% (inactive); in [8], 27.5% (inactive). For the same compound, the remaining activity in assay [9] is 115% (inactive). Besides, the fold change in assay [10] (setting [14]) was 1 (inactive) and 0.89 (inactive) and 0.857 (inactive); in [10] (setting [15]), 1.06 and 0.8 and 1.84. Also, the cell count in assay [10] (setting [16]) is 7810 and 7710 and 8880; in assay [10] (setting [17]), 7780 and 8670 and 10400. Besides, the z-score is 1.91 in assay [13] (setting [18]); 2.39 in assay [13] (setting [19]); 1.13 (inactive) and 2.63 (active) and 1.51 (inactive) in assay [11].

Regarding `CC(C)C(=O)c1c(C(C)C)nn2ccccc12`, in assay [12], the parasite load remaining is 83.4% (inactive). For the same compound, the viability in assay [12] stood at 97%. The nuclear beta-catenin stimulation was -0.8% (inactive) in assay [1] (at 10 µM) and 0.4% in [1] (stimulation, at 2 µM). Besides, the insulin secretion stimulation in assay [2] is 24.5% (active). Further, the viability decrease in assay [3] was 39.4% (inactive). Further, the tube area decrease in assay [4] is -13.6% (inactive). Further, the GLP1 secretion stimulation in [5] was 3.4% (inactive). Also, the inhibition of viability in [6] is 31.8% (inactive). For the same compound, the viability decrease (inhibition) in [7] was 5% (inactive); in assay [8] it was 1.8% (inactive). For the same compound, the remaining activity in assay [9] was 110% (inactive). Moreover, the fold change was 1.02 (inactive) and 0.934 (inactive) and 0.944 (inactive) in assay [10] (setting [14]); 0.854 and 0.782 and 0.951 in assay [10] (setting [15]). Moreover, the cell count was 9930 and 7850 and 8420 in assay [10] (setting [16]); 9700 and 8400 and 8930 in assay [10] (setting [17]). Besides, the z-score was 1.07 (inactive) and 0.83 (inactive) in assay [13] (setting [18]); -0.15 and -1.19 in assay [13] (setting [19]); 0.105 (inactive) and -0.07 (inactive) and 0.255 (inactive) in assay [11].

Take `COc1ccc(CCN(C)CCCN2CCc3cc(OC)c(OC)cc3CC2=O)cc1OC`: the nuclear beta-catenin stimulation in [1] (at 10 µM) is 1.2% (inactive); in assay [1] (stimulation, at 2 µM) it was 0%. For the same compound, the insulin secretion stimulation in [2] was 10.7% (inactive). Moreover, in [3], the viability decrease was -11.1% (inactive). Further, the tube area decrease in assay [4] was -12.6% (inactive). Moreover, the GLP1 secretion stimulation in assay [5] is 7.6% (inactive). For the same compound, the inhibition of viability in assay [6] is 7.5% (inactive). The viability decrease (inhibition) is -4.7% (inactive) in [7] and 12.1% (inactive) in [8]. In addition, the remaining activity in [9] was 98.9% (inactive). Further, the fold change in assay [10] (setting [14]) was 0.903 (inactive); in [10] (setting [15]) it was 1.41. In addition, the cell count in assay [10] (setting [16]) came to 8020; in assay [10] (setting [17]), 8880. Also, in [11], the z-score is -0.34 (inactive).

For `CN=C(NC#N)NCCSCc1csc(N=C(N)N)n1`, the parasite load remaining in assay [12] is 42.8% (inactive). Moreover, the viability in [12] is 132%. Moreover, the nuclear beta-catenin stimulation in [1] (at 10 µM) is -0.6% (inactive); in [1] (stimulation, at 2 µM), -1.8%. Also, the insulin secretion stimulation in assay [2] was 0.3% (inactive). Also, the viability decrease in assay [3] is 5.8% (inactive). Also, the tube area decrease in [4] is 14.5% (inactive). The GLP1 secretion stimulation in assay [5] was 0% (inactive). The inhibition of viability in assay [6] is -2.7% (inactive). In addition, the viability decrease (inhibition) in assay [7] was -14.2% (inactive); in [8], -5.4% (inactive). Further, the remaining activity in [9] is 91.8% (inactive). Also, the fold change is 0.914 (inactive) and 0.897 (inactive) in assay [10] (setting [14]); 0.888 and 0.977 in [10] (setting [15]). The cell count was 8420 and 9980 in assay [10] (setting [16]); 9210 and 11100 in assay [10] (setting [17]). Besides, the z-score was -0.55 (inactive) in [13] (setting [18]); -0.51 in [13] (setting [19]); 0.35 (inactive) and 0.345 (inactive) in [11].

Values taken from PubChem BioAssay.
